From PubChem
The list is not random: actives were taken first. Their share in the collection is about 2%.
PrP 5UTR inh = suppresses PrP 5' UTR mRNA reporter expression. cell-based PrP 5' UTR mRNA reporter, plate reader. hit rate 0.35% among 340,000. inhibition, % (no concentration beside the values); in the data active = inhibition above about 52%; note: 0 = median of the neutral control wells
PfHsp40 yeast = restores yeast growth despite PfHsp40 toxicity; hit rate 0.68% among 340,000; S. cerevisiae expressing PfHsp40, growth rescue, ATP luminescence; AID 504582; growth rescue, % at 12.5 µM; in the data active = growth rescue above about 28%, passing the limit was not always enough;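 note: yeast W303a lacking pdr1 and pdr3 grown in galactose medium; growth measured after three days at 30 °C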
BJeLR viability = BJeLR cell viability loss; BJeLR (HRASV12) viability, CellTiter-Glo ATP luminescence, 48 h; inhibition, % (no concentration beside the values); hit rate 0.17% among 300,000; AID 1554; in the data active = inhibition above about 50%
PrPC TRFRET = cell surface PrPC inhibition, primary TR-FRET screen; hit rate 0.43% among 370,000; P04156; inhibition, % at 13.8 µM; TR-FRET read-out; in the data active = inhibition above about 24%; note: 0% = median of the test wells and 100% = reference compound wells
Yp Topo-I inh = inhibitors of Yersinia pestis topoisomerase I | hit rate 0.064% among 360,000 | Y. pestis Topo-I cleavage product accumulation, plate reader | activity, % at 10 µM; in the data active = activity above about 50%, passing the limit was not always enough
CCHF vOTU inh = blocks the CCHF virus ovarian tumor domain protease; inhibition, % at 11.5 µM; AID 651958; CCHFV vOTU protease, Pep-AMC fluorescence; hit rate 0.55% among 370,000; in the data active = inhibition above about 30%; note: 0% = vehicle wells with enzyme and 100% = no enzyme wells
PrPC confirm = confirmation of inhibitors of cell surface human prion protein; shares compounds with PrPC TRFRET; cell surface PrPC level, TR-FRET; inhibition, % at 13.8 µM; hit rate 65% among 1,500; AID 743200; in the data active = inhibition above about 25%
LD9 cytotox = LD9 cell cytotoxicity, PrPc inhibitor counter-screen. shares compounds with PrPC TRFRET. hit rate 29% among 1,500. LD9 cells cytotoxicity, luminescence viability. inhibition, % at 13.8 µM; in the data active = inhibition above about 9.5%
Numbers without * were called inactive.

What do the screens show for `C#CCN(Cc1ccco1)C(=O)c1nnc2c3cc(OC)ccc3n(S(=O)(=O)c3ccc(OC)cc3)c2n1`?
PrPC TRFRET: -6.7; CCHF vOTU inh: -1.0

Results for Cc1ccc2c(Cl)c(C(=O)NCC3CCCO3)sc2c1 (stereo not given) ?
PrP 5UTR inh: -41.5; PfHsp40 yeast: -0.3; BJeLR viability: 1.3; PrPC TRFRET: 24.6*; Yp Topo-I inh: 24.1; CCHF vOTU inh: 2.8; PrPC confirm: 37.4*; LD9 cytotox: 1.3

What do the screens show for `Cc1nc2c(Br)cc(Br)cc2cc1O`?
PrP 5UTR inh: 7.8; PfHsp40 yeast: 0.7; BJeLR viability: 3.1; PrPC TRFRET: 102.9*; Yp Topo-I inh: 7.9; CCHF vOTU inh: 5.1; PrPC confirm: 107.5*; LD9 cytotox: -7.5

How did COc1cc(OC)nc(Nc2nc(C(N)c3ccccc3)cs2)n1 (stereo not given) do in these assays?
PrPC TRFRET: 6.4; Yp Topo-I inh: 18.3; CCHF vOTU inh: 7.0

How did Cc1cc2c(nc1C)CCCN2S(=O)(=O)c1ccc(C(F)(F)F)cc1 do in these assays?
PrPC TRFRET: -6.0; CCHF vOTU inh: 1.5

How did N#CCc1c(C#N)c(N)nc(N2CCN(S(=O)(=O)c3ccccc3F)CC2)c1C#N do in these assays?
PrP 5UTR inh: -8.6; PfHsp40 yeast: -0.9; BJeLR viability: -7.3; PrPC TRFRET: 31.1*; Yp Topo-I inh: 2.5; CCHF vOTU inh: -15.3; PrPC confirm: 10.9; LD9 cytotox: 16.4*

How did O=C(N/N=C/c1ccc(O)cc1)c1ccc(COc2cc(Cl)ccc2Cl)o1 do in these assays?
PrP 5UTR inh: -14.6; PfHsp40 yeast: 0.5; BJeLR viability: -13.8; PrPC TRFRET: 26.9*; Yp Topo-I inh: 2.4; CCHF vOTU inh: -1.0; PrPC confirm: 30.0*; LD9 cytotox: -1.3

Results for CCOC(=O)CNC(=O)CSc1nnc(-c2cccs2)o1 ?
PrPC TRFRET: -5.7; CCHF vOTU inh: 2.2

Results for Cn1c(SCc2c(Cl)cccc2Cl)nnc1-c1ccc2nonc2c1 ?
PrP 5UTR inh: -10.6; PfHsp40 yeast: 0.0; BJeLR viability: 2.8; PrPC TRFRET: -40.6; Yp Topo-I inh: 3.8; CCHF vOTU inh: 2.0

Results for NC(c1csc(Nc2ncccn2)n1)c1ccccc1Cl (stereo not given) ?
PrPC TRFRET: 32.7*; Yp Topo-I inh: 1.5; CCHF vOTU inh: 11.3; PrPC confirm: 18.8; LD9 cytotox: -7.9

How did COC(=O)c1cc(S(=O)(=O)NCC2CCN(C(=O)C(=O)c3cccs3)CC2)cs1 do in these assays?
PrPC TRFRET: 12.0; CCHF vOTU inh: 18.8

Results for COc1cc(-n2c(C)nc3cc(C(=O)N4CCCCC4)ccc32)cc(OC)c1OC ?
PrPC TRFRET: -1.8; CCHF vOTU inh: -2.0

How did COc1nc(-c2ccccc2)c2cc(Br)ccc2n1 do in these assays?
PrP 5UTR inh: -5.1; PfHsp40 yeast: 1.2; BJeLR viability: -17.1; PrPC TRFRET: 35.8*; Yp Topo-I inh: 7.5; CCHF vOTU inh: 5.7; PrPC confirm: 71.0*; LD9 cytotox: 3.8

Results for CC1CC(C)C(=O)C(C(CC2CC(=O)NC(=O)C2)OC(=O)CC(=O)c2ccccc2)C1 (stereo not given) ?
PrP 5UTR inh: 28.0; PfHsp40 yeast: 0.0; PrPC TRFRET: 85.1*; Yp Topo-I inh: 6.5; CCHF vOTU inh: -17.7; PrPC confirm: 94.9*; LD9 cytotox: 31.2*

Results for CN(C)S(=O)(=O)Oc1cccc(C(=O)Nc2ccc(Cl)cc2)c1 ?
PrP 5UTR inh: -124.2; PfHsp40 yeast: 353.2*; BJeLR viability: 6.0; PrPC TRFRET: 26.9*; Yp Topo-I inh: 3.5; CCHF vOTU inh: -4.6; PrPC confirm: 28.9*; LD9 cytotox: 12.2*
